The structures appear in SMILES notation. The whole screen tested about 220,000 compounds, of which about 530 (0.24%) were called active. The sample as a whole holds a higher share of actives than the screen did. Entries with a potency or affinity are not part of this list. Values without a mark were called inactive. No stated cut-off is given here; in the data, active means inhibition above about 13%; inconclusive means no clear call, values can overlap the other calls; inactive means below that.

This test deals with Bifunctional protein GlmU (Mycobacterium tuberculosis (strain ATCC 25618 / H37Rv)) (UniProt P9WMN3). Description: inhibition of mycobacterial GlmU enzyme – biochemical, glucosamine-1-phosphate acetyltransferase (AID 1376).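 Further: 0% = complete reaction with vehicle and 100% = reaction without substrate.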 The settings on record: M. tuberculosis GlmU acetyltransferase enzyme assay; active compounds read high;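 tested at 30 µM in the primary screen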.
Sequence of Bifunctional protein GlmU (Mycobacterium tuberculosis (strain ATCC 25618 / H37Rv)) (P9WMN3 whole entry, looked up): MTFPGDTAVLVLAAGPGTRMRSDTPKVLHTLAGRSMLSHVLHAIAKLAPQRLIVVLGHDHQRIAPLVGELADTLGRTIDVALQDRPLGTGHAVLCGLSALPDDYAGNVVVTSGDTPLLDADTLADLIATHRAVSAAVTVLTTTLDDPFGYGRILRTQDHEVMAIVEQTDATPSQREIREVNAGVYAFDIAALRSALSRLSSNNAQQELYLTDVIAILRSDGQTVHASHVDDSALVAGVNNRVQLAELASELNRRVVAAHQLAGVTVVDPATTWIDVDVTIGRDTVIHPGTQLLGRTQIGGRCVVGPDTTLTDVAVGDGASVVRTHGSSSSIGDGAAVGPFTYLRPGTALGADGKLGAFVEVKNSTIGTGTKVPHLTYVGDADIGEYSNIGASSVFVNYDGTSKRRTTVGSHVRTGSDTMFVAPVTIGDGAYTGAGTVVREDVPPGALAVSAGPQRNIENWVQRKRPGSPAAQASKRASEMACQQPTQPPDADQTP
For `O=C(c1cccc(Cl)c1)N1CCN(Cc2c[nH]c3ccccc23)CC1`, the inhibition was 7.63%. In the case of `Cn1c(Cn2c(=O)sc3ccccc32)nnc1SCC(=O)N1CCc2ccccc21`, the inhibition was -3.8%. As for `O=C(c1nnsc1S(=O)(=O)c1ccc(Cl)cc1)N1CCOCC1`, the inhibition was 0.93%. For `O=C(NCc1cccs1)c1cc2c(s1)CCCC2` the value was 0.13%; for `COc1ccc2c(OC)cc(-c3ccccc3)nc2c1`, 3.08%; for `CCN(CC)C(=O)c1[nH]cnc1C(=O)N[C@@H](C)C(=O)OC(C)(C)C`, -5.07%. For `COC(=O)c1ccc(S(=O)(=O)N2CCC(O)CC2)n1C` the value was -2.92%; for `O=C(O)/C=C/C(=O)Nc1ccc2nccnc2c1`, 0.78%; for `O=C(O)c1cccc(-n2cccc2/C=C2/NC(=O)N(c3cccc(Cl)c3)C2=O)c1`, 2.42%.

For the compound `Cc1cccc(C)c1-n1cccc1/C=C1\SC(=S)N(c2cccc(C(=O)O)c2)C1=O`, the inhibition is -2.25%. For `C=CCOC(=O)C1=C(C)N(C)C(=O)NC1c1cc2c(cc1Br)OCO2` (stereo not given) the value was 0%.

`O=C1c2ccccc2C(=O)N1CC(=O)N1c2ccccc2Sc2ccccc21`: the inhibition was -6.14%.

On to `Cc1ccc(C(=O)Nc2ccc(Oc3ccc(C(=O)O)c(C(=O)O)c3)cc2)cc1C`, for which the inhibition was 47.7% (active). For `O=C(O)c1ccc2c3c(cccc13)C(=O)N(c1ccccc1)C2=O` the value was 5.53%; for `CC12CCC(C(=O)NCc3ccccc3Cl)(OC1=O)C2(C)C` (stereo not given), 0.28%; for `C/C(=N\O)c1cc(Cl)cc(Cl)c1O`, -5.49%. For `COc1ccc(CN2CCn3ncc(C(=O)Nc4cc(C)cc(C)c4)c3C2=O)cc1` the value was -5.28%; for `O=C(/C=C/c1ccco1)Nc1ccccc1C(=O)O`, 15% (active). For `Cc1[nH]c(=O)[nH]c(=O)c1/C=N/NC(=O)CCNC(=O)OC(C)(C)C` the value was -1.18%; for `O=C1CC(=O)N(c2cccc(F)c2)N1`, 8.59%. For `CN1CCN(C(=S)NC(=O)c2ccc(Br)cc2)CC1`, the inhibition is -2.25%. The figure for `COc1ccc(C(C(=O)NC2CCCC2)N(CC2CCCO2)C(=O)Cn2nnc(-c3ccc(C)o3)n2)cc1` (stereo not given) is 0.08%; for `CC(/C=C1\SC(=S)N(NS(=O)(=O)c2ccccc2)C1=O)=C\c1ccccc1` it is 5.96%. Regarding `Cc1ccc(-n2ncc(C(=O)NCc3ccc4c(c3)OCO4)c2NC(=O)c2ccco2)cc1C`, the inhibition was 6.03%. For `NNC(=O)c1cc2sccc2s1` the value was 14% (active).

Broadly, the inhibition is the relative decrease from the control value, in per cent.

Source of the values: PubChem BioAssay AID1376 (SRMLSC, 2008).
